Laboratory results: PubChem BioAssay (Tox21)
Results filed as inconclusive are left out. Activity calls are given as the source filed them. Calls come from the whole dose curve; as a rule, active = well fitted curve in the direction sought with a large enough effect in the repeat runs; inconclusive = weak or mixed curves; inactive = no such curve, though single readings can be large; an effect the other way counts as inactive or inconclusive.

Tests used:
[1] = qHTS RealTime-Glo MT Cell Viability Assay in HepG2 cells - 40 hour (AID 1224870); note: nearly all actives have a fitted effect of over 50% in size; note: potency is the fitted concentration of half-maximal effect
Procedure, shortened: (§1)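 HepG2 cells mixed with RealTime-Glo MT reagents (NanoLuc plus cell-permeant prosubstrate) were seeded at 600 cells/well, incubated 5 h at 37 C/5% CO2, then pinned with compounds in DMSO; nonlytic luminescence tracked viability during 40 h treatment.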

[2] = A CellTox Green Cytotoxicity Assay to monitor cytotoxicity in HEK293 cells - 40 hour (AID 1224871); note: nearly all actives have a fitted effect of over 45% in size; note: potency is the fitted concentration of half-maximal effect
Procedure, shortened: (§2)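 Read-out: fluorescence of a cell-impermeant cyanine dye staining DNA of dead cells, proportional to cytotoxicity. HEK293, 600 cells/well with reagent, compound (23 nL DMSO) added after 5 h; reads at 0, 8, 16, 24, 32, 40 h.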

[3] = qHTS RealTime-Glo MT Cell Viability Assay in HEK293 cells - 16 hour (AID 1224872); note: nearly all actives have a fitted effect of over 50% in size; note: potency is the fitted concentration of half-maximal effect; for activity change, negative = cytotoxicity: top concentration of the series differs between compounds
Procedure, shortened: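 Viability tracked continuously by luminescence as live cells reduce a prosubstrate for NanoLuc; HEK293 cells preincubated 5 h, compound-treated at 37 C, and read at 0, 8, 16, 24, 32 and 40 h.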

[4] = qHTS RealTime-Glo MT Cell Viability Assay in HepG2 cells - 8 hour (AID 1224873); note: nearly all actives have a fitted effect of over 55% in size
Procedure, shortened: as §1

[5] = qHTS RealTime-Glo MT Cell Viability Assay in HEK293 cells - 40 hour (AID 1224874); details: RealTime-Glo luminescence; max response: hits give low values; note: nearly all actives have a fitted effect of over 50% in size; note: potency is the fitted concentration of half-maximal effect
Procedure, shortened: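 Luminescence readout at each listed time point; HEK293, 600 cells/well, RealTime-Glo MT reagent added with cells; compounds pinned (23 nL in DMSO) after 5 h at 37 C; continuous culture at 37 C.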

[6] = A CellTox Green Cytotoxicity Assay to monitor cytotoxicity in HEK293 cells - 24 hour (AID 1224875); note: series mostly up to about 77 µM; nearly all actives have a fitted effect of over 45% in size
Procedure, shortened: as §2

[7] = A CellTox Green Cytotoxicity Assay to monitor cytotoxicity in HepG2 cells - 16 hour (AID 1224876); note: nearly all actives have a fitted effect of over 45% in size; note: potency is the fitted concentration of half-maximal effect
Procedure, shortened: (§3)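 HepG2, 600 cells/well premixed w/ CellTox Green; 5 h settle, 37 C/5% CO2; pintool cpd add (DMSO); 37 C, 40 h; fluorescence read at 0, 8, 16, 24, 32, 40 h.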

[8] = qHTS RealTime-Glo MT Cell Viability Assay in HepG2 cells - 32 hour (AID 1224877); note: nearly all actives have a fitted effect of over 55% in size
Procedure, shortened: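 Viability was tracked continuously by NanoLuc luminescence from prosubstrate reduced by living HepG2 cells, at successive time points over 40 h of compound exposure. Cells with reagent were preincubated 5 h at 37 °C before compound addition.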

[9] = A CellTox Green Cytotoxicity Assay to monitor cytotoxicity in HepG2 cells - 24 hour (AID 1224878); note: nearly all actives have a fitted effect of over 45% in size; note: potency is the fitted concentration of half-maximal effect
Procedure, shortened: as §3

[10] = A CellTox Green Cytotoxicity Assay to monitor cytotoxicity in HepG2 cells - 40 hour (AID 1224879); note: nearly all actives have a fitted effect of over 40% in size
Procedure, shortened: as §3
% is set by controls: 0 for no effect and ±100 for the full control effect.

COc1cc(O)cc(O)c1
inactive: Potency [1] | Potency [2] | Potency [3] | outcome [4] | max response [5] 2.03% | Potency [6] | Potency [7] | Potency [8] | Potency [9] | Potency [10]

CC1=CC(C)C(C=O)C(C)C1 (stereo not drawn)
inactive: Potency [1] | Potency [2] | Potency [3] | outcome [4] | max response [5] 4.71% | Potency [6] | Potency [7] | Potency [8] | Potency [9] | Potency [10]

CCCCC=O
inactive: Potency [1] | Potency [2] | Potency [3] | outcome [4] | max response [5] 2.57% | Potency [6] | Potency [7] | Potency [8] | Potency [9] | Potency [10]

NS(=O)(=O)c1cc(C2(O)NC(=O)c3ccccc32)ccc1Cl (stereo not drawn)
inactive: Potency [1] | Potency [2] | Potency [3] | outcome [4] | max response [5] 1% | Potency [6] | Potency [8] | Potency [9] | Potency [10]

CCC(C)OC(=O)N1CCCCC1CCO (stereo not drawn)
inactive: Potency [1] | Potency [2] | Potency [3] | outcome [4] | max response [5] -15.9% | Potency [6] | Potency [7] | Potency [8] | Potency [9] | Potency [10]

CCOC(=O)Nc1ccc2c(c1)N(C(=O)CCN1CCOCC1)c1ccccc1S2
inactive: Potency [1] | Potency [2] | Potency [3] | outcome [4] | max response [5] -6.68% | Potency [6] | Potency [8] | Potency [9] | Potency [10]

CCCCCCCCC=O
inactive: Potency [1] | Potency [2] | Potency [3] | outcome [4] | max response [5] -0.417% | Potency [6] | Potency [8]

C=CC(=O)OCCCCCC
inactive: Potency [1] | Potency [2] | Potency [3] | outcome [4] | max response [5] -6.6% | Potency [7] | Potency [8] | Potency [9] | Potency [10]

CN(C)CCn1nnnc1SCC1=C(C(=O)O)N2C(=O)[C@@H](NC(=O)Cc3csc(N)n3)[C@H]2SC1
inactive: Potency [1] | Potency [2] | Potency [3] | outcome [4] | max response [5] 13.3% | Potency [7] | Potency [8] | Potency [9] | Potency [10]

Nc1[nH]c(=O)ncc1F
inactive: Potency [1] | Potency [2] | Potency [3] | outcome [4] | Potency [6] | Potency [7] | Potency [8] | Potency [9]

FC(F)(F)C(F)(F)C(F)(F)C(F)(F)C(F)(F)C(F)(F)C(F)(F)C(F)(F)C(F)(F)C(F)(F)F
inactive: activity change, negative = cytotoxic [1] -1.18% [at 6.97 µM] | cytotoxicity increase [2] -18% [at 6.97 µM] | activity change, negative = cytotoxicity [3] -4.72% [at 6.97 µM] | viability change, negative = cytotoxic [4] 3.63% [at 6.97 µM] | activity change [6] -7.77% [at 6.97 µM, hits give high values] | cytotoxicity increase [7] 1.39% [at 6.97 µM] | activity change, negative = cytotoxic [8] -2.37% [at 6.97 µM] | cytotoxicity [9] 4.69% [at 6.97 µM] | cytotoxicity increase [10] 1.66% [at 6.97 µM]

COC[C@H](c1ccc(C(F)(F)F)cc1)N1CCN(C2(C)CCN(C(=O)c3c(C)ncnc3C)CC2)C[C@H]1C
inactive: Potency [1] | Potency [2] | Potency [3] | outcome [4] | max response [5] -19.9% | Potency [7] | Potency [8] | Potency [9] | Potency [10]

CSc1ccc(C=O)cc1
inactive: Potency [1] | Potency [2] | Potency [3] | outcome [4] | max response [5] 0.555% | Potency [6] | Potency [8] | Potency [9] | Potency [10]

CC(C)[C@H](N)C(=O)OCCOCn1cnc2c(=O)[nH]c(N)nc21
inactive: Potency [1] | Potency [2] | Potency [3] | outcome [4] | max response [5] 9.28% | Potency [7] | Potency [8] | Potency [9] | Potency [10]

CN(C)C(=O)C(CCN1CCC(O)(c2ccc(Cl)cc2)CC1)(c1ccccc1)c1ccccc1
active: Potency [1] 23.9 µM | Potency [2] 26.8 µM | Potency [3] 8.49 µM | Potency [5] 10.7 µM | Potency [7] 10.7 µM | Potency [9] 15.1 µM
inactive: outcome [4]

Cc1nc(-c2ccc(OCC(C)C)c(C#N)c2)sc1C(=O)O
inactive: Potency [1] | Potency [2] | Potency [3] | outcome [4] | Potency [6] | Potency [7] | Potency [8] | Potency [9] | Potency [10]

CNC(=O)c1c(I)c(NC(=O)CCCCC(=O)Nc2c(I)c(C(=O)O)c(I)c(C(=O)NC)c2I)c(I)c(C(=O)O)c1I
inactive: Potency [1] | Potency [2] | Potency [3] | outcome [4] | max response [5] -0.381% | Potency [7] | Potency [8] | Potency [9] | Potency [10]

C=CCn1c(=O)n([C@@H]2O[C@H](CO)[C@@H](O)[C@H]2O)c2nc(N)[nH]c(=O)c21
inactive: Potency [1] | Potency [2] | Potency [3] | outcome [4] | max response [5] 3.44% | Potency [6] | Potency [8] | Potency [9] | Potency [10]

OCCN1C[C@H](O)[C@@H](O)[C@H](O)[C@H]1CO
inactive: Potency [1] | Potency [2] | Potency [3] | outcome [4] | max response [5] 3.53% | Potency [8] | Potency [9] | Potency [10]

O=C(O)/C=C/c1ccc(Cn2ccnc2)cc1
inactive: Potency [1] | Potency [2] | Potency [3] | outcome [4] | max response [5] 2.89% | Potency [6] | Potency [8] | Potency [9] | Potency [10]

Cc1ccc(N)cc1[N+](=O)[O-]
inactive: Potency [1] | Potency [2] | Potency [3] | outcome [4] | max response [5] -16.8% | Potency [7] | Potency [8] | Potency [9] | Potency [10]

CC(=O)OC(C)(C)C
inactive: Potency [1] | Potency [2] | Potency [3] | outcome [4] | max response [5] 8.31% | Potency [7] | Potency [8] | Potency [9] | Potency [10]

CC(C)(C)OC(=O)N1C[C@@H](F)C[C@H]1C(=O)O
inactive: Potency [1] | Potency [2] | Potency [3] | outcome [4] | max response [5] 2.11% | Potency [8] | Potency [9] | Potency [10]

O=C1OC(=O)c2cc([N+](=O)[O-])ccc21
inactive: Potency [1] | Potency [2] | Potency [3] | outcome [4] | max response [5] 13% | Potency [7] | Potency [8] | Potency [9] | Potency [10]
